The source of these data is PubChem BioAssay (EPA / NIEHS).

The AC50 is the concentration at which the activity in the assay is half-maximal.

SMILES strings stand for the structures. Results filed as inconclusive are left out. The source made the active and inactive calls. The calls were made as follows, unless noted: active = hit-call score of the fitted dose curve at least 0.9, where 1 is the maximum; inactive = score below 0.9.

A short description of test [1]: ATG_Oct_MLP_CIS: Attagene CIS-FACTORIAL HepG2 Assay for human Octamer-Binding Transcription Factor (Oct) (AID 2282993). The note with it: HepG2 Attagene cis-factorial Oct reporter, mRNA; actives raise or lower the signal. The procedure, abridged:
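Cells of the HepG2 line express promoter-controlled reporter sequences whose mRNA levels, after 24 h treatment, are measured by RT-PCR and capillary electrophoresis. Increases and decreases are scored relative to DMSO.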

Test [2] deals with Cellular tumor antigen p53 (Homo sapiens) (UniProt P04637). In words: ATG_p53_CIS: Attagene CIS-FACTORIAL HepG2 Assay for human p53 Transcription Factor (AID 2282994). The note with it: HepG2 p53 cis-element reporter, Attagene mRNA; actives raise or lower the signal. The procedure, abridged: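 Using HepG2 hepatoma cells carrying cis-acting multiplexed reporters, mRNA induction is detected after a 24 h exposure. Gain- and loss-of-signal responses are fitted relative to DMSO-treated cells.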
Chain of Cellular tumor antigen p53 (Homo sapiens) (P04637 whole entry, looked up): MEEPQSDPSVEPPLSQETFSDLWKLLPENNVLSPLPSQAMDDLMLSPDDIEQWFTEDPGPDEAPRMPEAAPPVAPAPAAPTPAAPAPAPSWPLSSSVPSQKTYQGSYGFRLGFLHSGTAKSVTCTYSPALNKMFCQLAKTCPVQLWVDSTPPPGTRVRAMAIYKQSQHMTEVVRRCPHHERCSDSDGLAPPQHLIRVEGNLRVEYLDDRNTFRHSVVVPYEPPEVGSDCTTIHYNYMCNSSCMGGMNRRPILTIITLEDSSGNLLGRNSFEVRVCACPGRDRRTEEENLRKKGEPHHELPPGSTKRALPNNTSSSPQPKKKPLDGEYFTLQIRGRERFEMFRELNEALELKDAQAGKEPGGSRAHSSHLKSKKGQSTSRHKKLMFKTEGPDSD

Test [3] concerns the target human Peroxisome Proliferator-activated Receptor delta (PPARd), PPARD (gene 5467) (UniProt Q03181). In words: ATG_PPARd_TRANS: Attagene TRANS-FACTORIAL HepG2 Assay for human Peroxisome Proliferator-activated Receptor delta (PPARd) (AID 2283002; active = hit-call score of the fitted dose curve at least 0.9, where 1 is the maximum). The procedure, abridged:
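Transient HepG2 transfection (multiple GAL4-UAS RTUs, chimeric receptor-Gal4); 24 h dosing; total RNA → oligo(dT) RT → PCR → 6-FAM primer extension → HpaI cut → CE. Positive direction vs DMSO.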

In test [4] the target is Peroxisome proliferator-activated receptor gamma (Homo sapiens) (UniProt P37231). In words: ATG_PPARg_TRANS: Attagene TRANS-FACTORIAL HepG2 Assay for human Peroxisome Proliferator-activated Receptor-gamma (PPARg) (AID 2283007; active = hit-call score of the fitted dose curve at least 0.9, where 1 is the maximum). The procedure, abridged: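 HepG2 cells transiently transfected with multiplexed GAL4-UAS reporter units and exogenous chimeric NR-Gal4 proteins; reporter mRNA quantified after 24 h compound exposure by RT-PCR, fluorescent labelling, HpaI digestion and capillary electrophoresis; gain-of-signal fitted versus DMSO baseline.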
Chain of Peroxisome proliferator-activated receptor gamma (Homo sapiens) (P37231 whole entry, looked up, the tested form may be a part): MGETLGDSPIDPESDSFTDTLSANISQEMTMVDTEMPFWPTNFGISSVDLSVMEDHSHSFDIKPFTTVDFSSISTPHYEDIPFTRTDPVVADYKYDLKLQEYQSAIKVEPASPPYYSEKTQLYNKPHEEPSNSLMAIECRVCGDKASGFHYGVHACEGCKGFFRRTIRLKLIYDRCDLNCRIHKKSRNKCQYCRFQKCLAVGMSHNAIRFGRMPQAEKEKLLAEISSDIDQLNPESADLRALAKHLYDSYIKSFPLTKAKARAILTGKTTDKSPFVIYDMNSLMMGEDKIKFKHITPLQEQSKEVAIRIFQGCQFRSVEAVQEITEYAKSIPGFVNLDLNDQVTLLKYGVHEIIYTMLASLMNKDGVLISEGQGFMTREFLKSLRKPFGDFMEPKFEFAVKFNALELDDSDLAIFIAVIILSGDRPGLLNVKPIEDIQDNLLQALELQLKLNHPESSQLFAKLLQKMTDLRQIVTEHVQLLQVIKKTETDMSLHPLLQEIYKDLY

Test [5] concerns the target Nuclear receptor subfamily 1 group I member 2 (Homo sapiens) (UniProt O75469). In words: ATG_PXR_TRANS: Attagene TRANS-FACTORIAL HepG2 Assay for human Pregnane X Receptor (PXR) (AID 2283008; active = hit-call score of the fitted dose curve at least 0.9, where 1 is the maximum). The procedure, abridged:
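Fluorescence intensity of FAM-labelled, HpaI-digested reporter amplicons, separated by capillary electrophoresis, quantifies induction. HepG2 cells with PXR-Gal4 trans-reporter system were exposed 24 h; DMSO defines baseline.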

Test [6] addresses human RAR-related Orphan Receptor beta (RORb), RORB (gene 6096) (UniProt Q92753). Nature of the test: ATG_RORb_TRANS: Attagene TRANS-FACTORIAL HepG2 Assay for human RAR-related Orphan Receptor beta (RORb) (AID 2283010; active = hit-call score of the fitted dose curve at least 0.9, where 1 is the maximum). The procedure, abridged: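 Readout is reporter-gene mRNA induction, detected as fluorescence after RT-PCR and capillary electrophoresis, fitted for gain of signal against DMSO controls. Transiently transfected HepG2 liver cells carrying GAL4-UAS reporter constructs were treated for 24 hours.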

Test [7] concerns the target Retinoic acid receptor RXR-alpha (Homo sapiens) (UniProt P19793). Nature of the test: ATG_RXRa_TRANS: Attagene TRANS-FACTORIAL HepG2 Assay for human Retinoid X Receptor alpha (RXRa) (AID 2283012; active = hit-call score of the fitted dose curve at least 0.9, where 1 is the maximum). The procedure, abridged:
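Transient transfection of human HepG2 with multiple GAL4-UAS reporter constructs; 24 h compound exposure; total RNA isolated, reverse-transcribed, PCR-amplified, 6-FAM labelled, HpaI-cut, resolved by capillary electrophoresis. Positive-direction fit versus DMSO.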

Test [8] can be described thus: ATG_NRF2_ARE_CIS: Attagene CIS-FACTORIAL HepG2 Assay for human Nuclear Factor Erythroid 2 Related Factor 2 (NFR2) response to Antioxidant Response Elements (ARE) (AID 2282992). The settings on record: HepG2 Attagene ARE/NRF2 reporter, transcription factor activity; actives raise or lower the signal. The procedure, abridged:
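Cis-factorial assay: transfected HepG2 reporter library, 24 h dosing, mRNA readout via RT-PCR/CE; DMSO-referenced bidirectional analysis.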

Test [9] in a line: BSK_3C_TissueFactor: BioMAP Diversity Plus: 3C Assay for Tissue Factor Biomarker Activity (AID 2282997). The settings on record: BioMAP 3C HUVEC, tissue factor biomarker readout; actives raise or lower the signal. The procedure, abridged: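 HUVEC were treated 24 h, then surface tissue factor measured by ELISA and fitted bidirectionally against DMSO. Parallel SRB total-protein staining assessed overt cytotoxicity at the same time point.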

A short description of test [10]: BSK_3C_uPAR: BioMAP Diversity Plus: 3C Assay for Urokinase-type plasminogen activator receptor (uPAR) Biomarker Activity (AID 2282998). The note with it: BioMAP 3C HUVEC, uPAR biomarker ELISA; actives raise or lower the signal. The procedure, abridged: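 Endothelial primary cells of human umbilical vein origin received test chemical; 24 h later uPAR was assayed by ELISA. Fitting was bidirectional, DMSO as negative control.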
In general terms: An ELISA detects its analyte on a solid surface through an enzyme-linked reagent.

Test [11] in a line: BSK_3C_VCAM1: BioMAP Diversity Plus: 3C Assay for Vascular cell adhesion molecule 1 (VCAM1) Biomarker Activity (AID 2282999). The settings on record: BioMAP 3C HUVEC, VCAM1 ELISA, cytokine-stimulated; actives raise or lower the signal. The procedure, abridged: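 Endothelial cells from human umbilical vein are treated with test chemical. At 24 h, VCAM-1 is measured by ELISA, and responses in either direction are fitted relative to DMSO.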

Test [12] in a line: BSK_4H_Eotaxin3: BioMAP Diversity Plus: 4H Assay for Eotaxin 3 Biomarker Activity (AID 2283000).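 As to outcome: CCL26 protein level quantified by ELISA in parallel with SRB cytotoxicity check.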 The settings on record: primary human endothelial cells (HUVEC); actives raise or lower the signal. The procedure, abridged:
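Eotaxin-3 (CCL26) levels were measured by ELISA in HUVEC primary cultures 24 h post-dosing. Gain or loss of signal was fitted in both directions, with DMSO serving as baseline and negative control.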

Read-out in test [13]: Intercellular Adhesion Molecule 1 (ICAM1), ICAM1 (gene 3383)
In words: BSK_3C_ICAM1: BioMAP Diversity Plus: 3C Assay for Intercellular Adhesion Molecule 1 (ICAM1) Biomarker Activity (AID 2283003). The settings on record: primary human endothelial cells (HUVEC); actives raise or lower the signal. The procedure, abridged: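 ICAM-1 levels measured by ELISA after HUVEC cultures in the 3C system had been dosed for 24 h. Gain or loss of signal relative to DMSO was fitted in both directions.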

The nature of test [14]: BSK_3C_Proliferation: Cell Proliferation Assessment in the BioMAP Diversity Plus: 3C Assay (AID 2283006).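 As to AC50: potency may reflect either rise or fall in cell number versus DMSO.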 The settings on record: primary human endothelial cells (HUVEC). The procedure, abridged: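 Read-out is total protein by SRB absorbance at 560 nm, taken as a proxy for relative cell number. Primary human umbilical vein endothelium cultured below confluence was dosed for 48 h, TCA-fixed and SRB-stained; curves were fitted bidirectionally versus DMSO.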

In test [15] the target is human RAR-related Orphan Receptor gamma (RORg), RORC (gene 6097) (UniProt P51449). In words: ATG_RORg_TRANS: Attagene TRANS-FACTORIAL HepG2 Assay for human RAR-related Orphan Receptor gamma (RORg) (AID 2283011; active = hit-call score of the fitted dose curve at least 0.9, where 1 is the maximum). The procedure, abridged: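 HepG2 cells transiently transfected with GAL4-UAS reporter units and chimeric RORg-Gal4 construct; after 24 h chemical exposure, reporter mRNA measured by RT-PCR with fluorescent capillary electrophoresis, gain of signal fitted against DMSO.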
Chain of human RAR-related Orphan Receptor gamma (RORg), RORC (gene 6097) (P51449 whole entry, looked up, the tested form may be a part): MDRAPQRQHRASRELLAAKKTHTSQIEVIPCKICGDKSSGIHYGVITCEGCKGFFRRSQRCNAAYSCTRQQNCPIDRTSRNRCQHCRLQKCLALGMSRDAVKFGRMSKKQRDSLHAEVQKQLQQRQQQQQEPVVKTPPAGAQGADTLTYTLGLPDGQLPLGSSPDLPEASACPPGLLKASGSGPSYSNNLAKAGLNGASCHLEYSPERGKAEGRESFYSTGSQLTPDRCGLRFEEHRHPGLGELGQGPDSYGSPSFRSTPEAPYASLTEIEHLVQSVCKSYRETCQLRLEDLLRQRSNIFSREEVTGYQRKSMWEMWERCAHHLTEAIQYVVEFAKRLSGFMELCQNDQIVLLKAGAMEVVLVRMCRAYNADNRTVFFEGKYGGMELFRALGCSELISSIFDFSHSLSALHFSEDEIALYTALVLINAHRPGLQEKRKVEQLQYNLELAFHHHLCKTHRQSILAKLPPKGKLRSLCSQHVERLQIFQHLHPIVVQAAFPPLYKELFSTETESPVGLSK

Test [16] has as its target human Retinoic Acid Receptor beta (RARb), RARB (gene 5915) (UniProt P10826). In words: ATG_RARb_TRANS: Attagene TRANS-FACTORIAL HepG2 Assay for human Retinoic Acid Receptor beta (AID 2283004; active = hit-call score of the fitted dose curve at least 0.9, where 1 is the maximum). The procedure, abridged:
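HepG2 cells were transiently transfected with GAL4-UAS reporter units that report activity of exogenous chimeric NR-Gal4 proteins, then exposed to compound for 24 h. Reporter mRNA was quantified by RT-PCR with capillary electrophoresis fluorescence, as gain of signal over DMSO.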

For test [17], the target named is human Peroxisome Proliferator-activated Receptor alpha (PPARa), PPARA (gene 5465) (UniProt Q07869). In words: ATG_PPARa_TRANS: Attagene TRANS-FACTORIAL HepG2 Assay for human Peroxisome Proliferator-activated Receptor alpha (PPARa) (AID 2283001; active = hit-call score of the fitted dose curve at least 0.9, where 1 is the maximum). The procedure, abridged:
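Read-out is fluorescence of reporter cDNA fragments resolved by capillary electrophoresis after RT-PCR. Human HepG2 liver cells carried transfected PPARa-Gal4 chimera and GAL4-UAS reporter units, treated 24 h; activity scored as increase over DMSO.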

In test [18] the target is Retinoic acid receptor alpha (Homo sapiens) (UniProt P10276). Nature of the test: ATG_RARa_TRANS: Attagene TRANS-FACTORIAL HepG2 Assay for human Retinoic Acid Receptor alpha (RARa) (AID 2283005; active = hit-call score of the fitted dose curve at least 0.9, where 1 is the maximum). The procedure, abridged:
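Reporter transcripts, measured by RT-PCR with fluorescent labeling and capillary electrophoresis after 24 h dosing, reflect activity of an exogenous human RARa–GAL4 fusion in transiently transfected HepG2. Fitted for increase relative to DMSO.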

Test [19] has as its target human Retinoic Acid Receptor gamma (RARg), RARG (gene 5916) (UniProt P13631). In words: ATG_RARg_TRANS: Attagene TRANS-FACTORIAL HepG2 Assay for human Retinoic Acid Receptor gamma (RARg) (AID 2283009; active = hit-call score of the fitted dose curve at least 0.9, where 1 is the maximum). The procedure, abridged: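 Transient transfection of HepG2 with multi-reporter constructs, then 24 h chemical treatment. Total RNA isolated, reverse-transcribed, PCR-amplified, fluorescently labelled and resolved by capillary electrophoresis; activity scored as mRNA induction versus DMSO.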

Chain of human RAR-related Orphan Receptor beta (RORb), RORB (gene 6096) (Q92753 whole entry, looked up, the tested form may be a part): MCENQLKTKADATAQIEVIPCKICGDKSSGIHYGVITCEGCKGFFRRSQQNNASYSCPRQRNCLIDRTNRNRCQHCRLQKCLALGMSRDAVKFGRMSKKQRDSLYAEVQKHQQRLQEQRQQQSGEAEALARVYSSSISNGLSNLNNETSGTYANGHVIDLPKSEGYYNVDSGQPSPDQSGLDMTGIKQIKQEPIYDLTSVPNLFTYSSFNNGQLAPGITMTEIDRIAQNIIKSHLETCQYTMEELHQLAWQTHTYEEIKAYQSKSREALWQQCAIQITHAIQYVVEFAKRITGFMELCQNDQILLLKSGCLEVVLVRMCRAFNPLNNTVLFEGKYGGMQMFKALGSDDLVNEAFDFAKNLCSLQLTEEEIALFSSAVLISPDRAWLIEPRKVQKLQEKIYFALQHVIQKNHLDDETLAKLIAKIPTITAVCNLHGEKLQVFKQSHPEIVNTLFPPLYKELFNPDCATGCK
Chain of human Peroxisome Proliferator-activated Receptor alpha (PPARa), PPARA (gene 5465) (Q07869 whole entry, looked up, the tested form may be a part): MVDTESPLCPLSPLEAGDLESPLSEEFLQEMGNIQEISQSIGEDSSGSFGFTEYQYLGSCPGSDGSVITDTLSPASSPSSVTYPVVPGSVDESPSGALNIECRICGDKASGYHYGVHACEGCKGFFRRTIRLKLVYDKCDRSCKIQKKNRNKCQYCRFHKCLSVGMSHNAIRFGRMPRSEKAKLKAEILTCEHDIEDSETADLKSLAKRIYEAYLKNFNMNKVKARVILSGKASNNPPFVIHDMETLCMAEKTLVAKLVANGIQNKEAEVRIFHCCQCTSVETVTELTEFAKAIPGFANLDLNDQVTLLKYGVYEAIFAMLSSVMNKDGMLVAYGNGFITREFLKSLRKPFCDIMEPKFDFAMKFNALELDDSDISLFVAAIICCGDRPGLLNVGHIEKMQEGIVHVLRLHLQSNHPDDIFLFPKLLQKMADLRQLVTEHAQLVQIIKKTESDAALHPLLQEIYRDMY
Chain of Retinoic acid receptor RXR-alpha (Homo sapiens) (P19793 whole entry, looked up, the tested form may be a part): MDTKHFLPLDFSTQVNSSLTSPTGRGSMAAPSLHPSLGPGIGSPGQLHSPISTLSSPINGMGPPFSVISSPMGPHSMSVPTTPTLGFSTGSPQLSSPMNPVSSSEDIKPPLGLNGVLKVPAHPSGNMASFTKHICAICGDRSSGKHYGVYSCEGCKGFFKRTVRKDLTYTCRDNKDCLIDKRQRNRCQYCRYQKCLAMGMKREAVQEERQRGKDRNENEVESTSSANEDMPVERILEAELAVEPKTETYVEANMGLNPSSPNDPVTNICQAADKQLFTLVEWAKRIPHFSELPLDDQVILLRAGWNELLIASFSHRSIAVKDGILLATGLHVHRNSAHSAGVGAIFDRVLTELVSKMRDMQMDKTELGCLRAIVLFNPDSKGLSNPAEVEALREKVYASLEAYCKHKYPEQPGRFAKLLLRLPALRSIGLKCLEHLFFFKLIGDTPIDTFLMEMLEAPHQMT
Chain of human Peroxisome Proliferator-activated Receptor delta (PPARd), PPARD (gene 5467) (Q03181 whole entry, looked up, the tested form may be a part): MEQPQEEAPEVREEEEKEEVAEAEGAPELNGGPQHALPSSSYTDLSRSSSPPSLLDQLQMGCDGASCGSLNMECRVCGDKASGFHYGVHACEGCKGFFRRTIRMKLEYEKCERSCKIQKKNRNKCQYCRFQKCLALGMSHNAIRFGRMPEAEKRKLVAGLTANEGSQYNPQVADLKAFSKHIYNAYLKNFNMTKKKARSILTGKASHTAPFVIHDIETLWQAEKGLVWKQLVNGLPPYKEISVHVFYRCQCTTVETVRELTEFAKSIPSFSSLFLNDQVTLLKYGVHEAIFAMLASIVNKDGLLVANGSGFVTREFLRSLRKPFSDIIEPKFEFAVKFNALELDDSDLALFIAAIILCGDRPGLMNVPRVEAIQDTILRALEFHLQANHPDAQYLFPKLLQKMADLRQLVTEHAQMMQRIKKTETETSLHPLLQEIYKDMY
Chain of Nuclear receptor subfamily 1 group I member 2 (Homo sapiens) (O75469 whole entry, looked up, the tested form may be a part): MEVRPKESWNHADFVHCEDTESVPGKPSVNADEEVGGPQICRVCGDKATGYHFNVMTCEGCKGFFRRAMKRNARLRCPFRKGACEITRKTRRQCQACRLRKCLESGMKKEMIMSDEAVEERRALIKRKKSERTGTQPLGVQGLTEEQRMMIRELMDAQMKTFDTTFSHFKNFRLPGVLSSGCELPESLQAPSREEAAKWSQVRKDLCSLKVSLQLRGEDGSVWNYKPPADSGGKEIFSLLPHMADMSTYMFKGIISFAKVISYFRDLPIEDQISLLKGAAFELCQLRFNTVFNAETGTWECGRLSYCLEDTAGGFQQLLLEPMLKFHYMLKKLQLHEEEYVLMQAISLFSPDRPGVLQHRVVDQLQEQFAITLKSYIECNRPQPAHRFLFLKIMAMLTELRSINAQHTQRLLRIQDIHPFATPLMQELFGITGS
Chain of human Retinoic Acid Receptor gamma (RARg), RARG (gene 5916) (P13631 whole entry, looked up): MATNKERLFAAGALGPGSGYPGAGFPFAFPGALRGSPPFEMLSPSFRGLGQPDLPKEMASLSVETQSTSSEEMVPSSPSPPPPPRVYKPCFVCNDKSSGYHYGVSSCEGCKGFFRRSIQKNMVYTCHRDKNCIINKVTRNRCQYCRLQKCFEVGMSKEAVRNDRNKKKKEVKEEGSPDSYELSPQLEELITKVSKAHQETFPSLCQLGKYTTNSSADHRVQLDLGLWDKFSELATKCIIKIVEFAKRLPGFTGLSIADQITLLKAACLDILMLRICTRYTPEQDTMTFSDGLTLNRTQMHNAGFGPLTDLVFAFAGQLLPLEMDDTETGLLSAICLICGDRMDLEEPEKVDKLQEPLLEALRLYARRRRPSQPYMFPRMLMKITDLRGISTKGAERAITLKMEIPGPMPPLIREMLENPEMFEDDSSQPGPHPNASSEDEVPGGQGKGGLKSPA
Chain of human Retinoic Acid Receptor beta (RARb), RARB (gene 5915) (P10826 whole entry, looked up, the tested form may be a part): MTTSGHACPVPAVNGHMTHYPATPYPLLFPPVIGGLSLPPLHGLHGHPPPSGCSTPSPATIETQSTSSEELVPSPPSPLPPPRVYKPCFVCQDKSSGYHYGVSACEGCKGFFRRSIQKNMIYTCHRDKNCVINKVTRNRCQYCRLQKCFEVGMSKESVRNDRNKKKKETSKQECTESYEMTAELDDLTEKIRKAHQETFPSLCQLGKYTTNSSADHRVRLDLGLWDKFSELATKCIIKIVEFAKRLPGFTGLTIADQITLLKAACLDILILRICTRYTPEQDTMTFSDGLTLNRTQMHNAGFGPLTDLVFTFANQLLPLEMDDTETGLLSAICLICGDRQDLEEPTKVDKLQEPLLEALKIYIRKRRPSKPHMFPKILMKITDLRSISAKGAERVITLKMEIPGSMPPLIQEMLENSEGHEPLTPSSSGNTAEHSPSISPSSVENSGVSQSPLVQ

For the compound `CCOC(=O)OC1=C(c2cc(C)ccc2C)C(=O)NC12CCC(OC)CC2` (stereo unspecified), the compound was called inactive in [1], in test [2], in test [3], in test [4], in test [5] and in test [6]. The result in [7] was inactive.

In the case of `N#Cc1cccnc1`, the result in [8], in test [1], in test [9], in [10], in [11] and in test [12] was inactive. Besides, the call in test [3], in test [13], in test [14], in test [5] and in test [6] was inactive.

`Fc1cccc(Cl)c1CCl`: the AC50 is 26.3 µM (active) in test [8] and 4.39 µM (active) in test [4]. Also, the call in test [1], in test [3], in [5], in [6], in [15] and in test [7] was inactive.

For `O=C(CBr)c1ccc(O)cc1`, the AC50 in test [8] was 41.5 µM (active). In addition, the compound was called inactive in test [1], in test [2], in test [16], in test [4], in test [5] and in test [15].

On to `Nc1ncn[nH]1`, for which the result in test [8], in test [1] and in [3] was inactive.

In the case of `CCOCn1c(-c2ccc(Cl)cc2)c(C#N)c(Br)c1C(F)(F)F`, the call in test [8], in test [17], in test [3], in [18], in test [19] and in test [7] was inactive. The AC50 in [1] was 1.92 µM (active); in test [4], 4.71 µM (active); in test [5], 0.561 µM (active).

For `O=NN1CCOCC1`, the result in test [8], in test [1], in test [2], in test [3], in [4] and in [7] was inactive.

Turning to `O=c1[nH]c(=O)n(Cl)c(=O)n1Cl`, the result in [8], in [1], in test [17], in test [4], in [5] and in test [6] was inactive. For the same compound, the outcome in [15] and in test [7] was inactive.

As to `CN(C)C(=S)S`, the AC50 in test [8] is 26.8 µM (active). For the same compound, the outcome in [1], in test [9], in test [10], in [11], in test [12] and in test [13] was inactive. Further, the outcome in test [14], in [5] and in test [7] was inactive.

For `C=CC(Cl)CCl` (stereo unspecified), the values for the AC50 in test [8], in [9] and in test [5] were 20.2 µM (active), 0.0174 µM (active) and 27.2 µM (active), respectively. Besides, the call in test [1], in test [10], in test [11], in test [12], in test [17] and in test [13] was inactive. In addition, the compound was called inactive in [18], in test [14], in [4], in [19], in test [6] and in test [7].

As for `Cc1ccccc1OP(=O)(Oc1ccccc1C)Oc1ccccc1C`, the AC50 in [1] is 119 µM (active); in [9], 5.08 µM (active); in [10] it was 11.1 µM (active); in test [11], 11.8 µM (active); in [12], 9.39 µM (active); in [14] it was 8.31 µM (active). Also, the AC50 in test [5] was 0.0985 µM (active). Moreover, the outcome in test [2], in test [3], in test [13], in test [4] and in test [7] was inactive.

Take `O=C(N[C@H]1CN2CCC1CC2)c1ccc2c(c1)OCCO2`: the compound was classed as inactive in test [8], in test [1], in test [9], in [10], in test [11] and in test [12]. Further, the compound was called inactive in [3], in [13], in [16], in [14], in test [4] and in test [5]. Besides, the call in [19], in test [15] and in test [7] was inactive.
